The values below are quoted from earlier work in PubChem BioAssay AID977610.

In all, about 3,600 compounds went through this assay and about 3,600 (100%) were called active. Cut-off not given; nearly all actives show Ki up to about 18000 µM. So high a share suggests a set chosen from earlier hits. Some of the results follow. Numbered stars: 1 amine (or outer) side, 2 acyl side, 3 side chain; on linkers, the order of the positions; unused ones are H or OH. Where a SMILES comes first, the peptide text is derived from it. Square brackets hold non-standard residues; d marks the D form. Residues, ends and D or L forms follow the SMILES beside them. Peptide text beside a SMILES is read from it. [ ]: non-standard residue; d: D form. X2 = O=C([C@H](Cc1ccc(O[P+](O)(O)O)cc1)N[*:1])[*:2]; Orn(CH(NH2)2) = NC(N)NCCC[C@H](N)C(=O)O

This data set is described as follows: PubChem AID 977610. The conditions noted are these: PDB protein-ligand complexes, literature Ki.

On to `C[C@@H]1N[C@@H](c2cn(-c3ccccc3)nn2)[C@H](O)[C@@H]1O`, for which, where the note is “protein: Alpha-L-fucosidase Fuc2970, PDB entry 4pee”, the Ki is 0.0048 µM (active).
Consider `NCCCC[C@H](N[C@@H](CCc1ccccc1)C(=O)O)C(=O)N1CC=C[C@H]1C(=O)O`, for which the Ki (protein: human somatic angiontensin-I converting enzyme N domain, PDB entry 2c6n) is 0.131 µM (active).
Regarding `NCc1ccc(C[C@H](C[P+](O)(O)[C@@H](N)CCc2ccccc2)C(=O)O)cc1`, the Ki (protein: Aminopeptidase N, PDB entry 4qhp) was 0.009 µM (active).
For `NCc1cccc(C[C@H](C[P+](O)(O)[C@@H](N)CCc2ccccc2)C(=O)O)c1`, under “protein: Aminopeptidase N, PDB entry 4quo”, the Ki is 0.012 µM (active).
In the case of `N[C@@H](CCc1ccccc1)[P+](O)(O)C[C@@H](Cc1ccccc1)C(O)O`, under “protein: Aminopeptidase N, PDB entry 4qme”, the Ki is 0.302 µM (active).
`N[C@@H](CCc1cccnc1)[P+](O)(O)C[C@@H](Cc1ccccc1)C(=O)O`: the Ki (protein: Aminopeptidase N, PDB entry 4qir) is 0.112 µM (active).
In the case of `O=C(O)c1cccc(-c2cnc([C@@H](O)CCc3ccc(-c4ccccc4)cc3)o2)n1`, under “protein: Humanized Variant of Fatty Acid Amide Hydrolase (L192F, F194Y, A377T, S435N, I491V, V495M), PDB entry 3k83”, the Ki is 0.022 µM (active).
Regarding `O=C(O)c1cccc(-c2cnc([C@@H](O)CCCCCCc3ccccc3)o2)n1`, for the setting “protein: Humanized Variant of Fatty Acid Amide Hydrolase (L192F, F194Y, A377T, S435N, I491V, V495M), PDB entry 3k7f”, the Ki was 0.02 µM (active).
In the case of `Cc1ccc(-c2cnc([C@@H](O)CCCCCCc3ccccc3)o2)nc1`, the Ki (protein: Fatty-acid amide hydrolase 1 (L192F, F194Y, A377T, S435N, I491V, V495M mutation), PDB entry 4j5p) is 0.012 µM (active).
Turning to `O=C1CC(NC(=O)c2c(Cl)cccc2Cl)=CC=N1`, the inhibition constant (Ki) is, setting by setting: (protein: Non-receptor tyrosine-protein kinase TYK2 (D1023N mutation), PDB entry 4gfo) 0.24 µM (active); (protein: Tyrosine-protein kinase JAK2, PDB entry 4gfm) 0.06 µM (active).
As to `CC(=O)N[C@@H](CCCNC(N)N)C(=O)N[C@@H](Cc1c[nH]c2ccccc12)C(=O)N[C@H]1CCCCCCCNC(=O)[C@@H]2CCCN2C(=O)[C@H](CCCNC(N)N)NC(=O)[C@H](C)NC(=O)[C@@H]2CCCN2C(=O)[C@H](Cc2ccccc2)NC1=O`, for the setting “protein: Menin, PDB entry 4i80”, the Ki is 0.0238 µM (active).
`Oc1ccc(Br)cc1/C=C/S(O)(O)O`: the Ki (protein: CARBONIC ANHYDRASE 2, PDB entry 4bcw) is 100 µM (active).
As to `CC(C)C[C@@H](N)[C@H](O)C(=O)N[C@H](C(=O)N[C@H](C(=O)N[C@@H](CC(=O)O)C(=O)O)C(C)C)C(C)C`, the Ki (protein: Glutamyl aminopeptidase, PDB entry 4kx8) was 0.074 µM (active).
In the case of `O=[N+]([O-])c1ccc2n[nH]nc2c1`, the Ki (protein: KEMP ELIMINASE HG3.17 (V6I, Q37K, K50Q, G82A, M84C, S89N, Q90F, T105I, A125T, T142N, T208M, S265T, F267M, W275A, R276F,, PDB entry 4bs0) was 2 µM (active).
Regarding H-SRWQTSII-OH, the Ki (protein: CFTR Associated Ligand (CAL) PDZ domain, PDB entry 4k6y) was 14.8 µM (active).
Turning to `CSCC[C@H](NC(=O)[C@H](CO)NC(=O)[C@H](CCC(N)=O)NC(=O)[C@H](CCCN=C(N)N)NC(=O)[C@H](CS)NC(=O)[C@@H](N)[C@@H](C)O)C(=O)N[C@@H](CS)C(=O)N[C@H](C(=O)N[C@@H](C)C(=O)N[C@@H](CCCN=C(N)N)C(=O)O)[C@@H](C)O` (tested in a mixture with another compound) (H-TCRQSMCTAR-OH), where the note is “protein: urokinase-type plasminogen activator (uPA), PDB entry 4mnv”, the Ki is 11.6 µM (active).
With H-RWQDTRL-OH, the Ki (protein: CFTR Associated Ligand (CAL) PDZ domain, PDB entry 4k75) was 56.2 µM (active).
As to `CNc1nc2c(CC[C@H]3O[C@@H](OC)[C@H](O)[C@@H]3OC)c3nc(N)[nH]c(=O)c3cc2[nH]1`, where the note is “protein: tRNA guanine transglycosylase (TGT), PDB entry 4kwo”, the inhibition constant (Ki) was 0.353 µM (active).
As for `Cc1nnc(CNCCN2C(O)c3cccc4cccc(c34)C2O)s1` (stereo not drawn), under “protein: insect beta-N-acetyl-D-hexosaminidase OfHex1, PDB entry 3wmb”, the inhibitory constant (Ki) is 4.28 µM (active).
In the case of `Cc1nnc(CNCCN2C(O)c3cccc4c(N(C)C)ccc(c34)C2O)s1` (stereo not drawn), the Ki (protein: insect beta-N-acetyl-D-hexosaminidase OfHex1, PDB entry 3wmc) was 0.31 µM (active).
`CC(=O)N[C@@H](Cc1ccc(O[P+](O)(O)O)cc1)C(=O)N[C@H](C(=O)N1CCC[C@H]1C(=O)N[C@@H](CCC(=O)O)C(=O)N1CCC[C@H]1C(N)=O)[C@@H](C)O` (Ac-[X2]TPEP-NH2): the Ki (protein: E3 ubiquitin-protein ligase CBL, PDB entry 4gpl) is 1.3 µM (active).
In the case of `N[C@H](C(=O)O)[C@@H]1N=C(C(=O)O)CCS1`, under “protein: AmpC Beta-Lactamase, PDB entry 4old”, the Ki is 2000 µM (active).
For `C=C1CS[C@H]([C@H](N)C(=O)O)N=C1C(=O)O`, the Ki (protein: AmpC Beta-Lactamase, PDB entry 4okp) was 2000 µM (active).
Take `Cc1ccc(NC(=O)c2cccc(C(F)(F)F)c2)cc1-c1ccc2nc(NC3CC3)ncc2c1`: the Ki (protein: Mitogen-activated protein kinase 1 (Q103A, C164L mutation), PDB entry 4i5h) is 0.002 µM (active).
Take `Cc1cccc(Nc2cc(S(O)(O)O)c(N)c3c2C(=O)c2ccccc2C3=O)c1`: for the setting “protein: ecto-nucleoside triphosphate diphosphohydrolase 2, RnNTPDase2, PDB entry 4cd1”, the Ki is 12.8 µM (active).
Regarding `CCCCCC(=O)O[C@@H](CO)CO[P+](O)(O)OCC[N+](C)(C)C`, under “protein: Avermectin-sensitive glutamate-gated chloride channel GluCl alpha, PDB entry 4tnw”, the inhibition constant Ki was 167 µM (active).
On to `Nc1ncnc2c([C@@H]3N[C@H](CO)[C@@H](O)[C@H]3O)c[nH]c12`, for which the Ki (protein: Inosine-adenosine-guanosine-nucleoside hydrolase, PDB entry 4i72) was 0.0009 µM (active).
As for `Nc1ncnc2c(CN3C[C@H](O)[C@H](O)[C@H]3CO)c[nH]c12`, the Ki (protein: Inosine-adenosine-guanosine-nucleoside hydrolase, PDB entry 4i71) is 0.018 µM (active).
As for `O=c1[nH]cnc2c(CN3C[C@H](O)[C@H](O)[C@H]3CO)csc12`, the Ki (protein: Inosine-adenosine-guanosine-nucleoside hydrolase, PDB entry 4i73) was 0.19 µM (active) and the inhibition constant Ki (protein: Inosine-adenosine-guanosine-nucleoside hydrolase, PDB entry 4i74) was 0.19 µM (active).
As to `Nc1ncnc2c(CN3C[C@H](CSCC[C@H](N)C(=O)O)[C@@H](O)C3)c[nH]c12`, the Ki (protein: 5'-methylthioadenosine/S-adenosylhomocysteine nucleosidase, PDB entry 4f3k) is 6.9e-05 µM (active).
As for `CSCC[C@H](NC(=O)[C@H](C)N)C(=O)N[C@@H](CCCNC(N)N)C(=O)N[C@H](C(=O)O)C(C)C` (H-AM[Orn(CH(NH2)2)]V-OH), the Ki (protein: E3 ubiquitin-protein ligase XIAP (C202A, C213G mutation), PDB entry 4j48) was 2.41 µM (active).

In general, Ki refers to a measure of affinity in units of concentration, obtained from inhibition or displacement.
